Assay results: PubChem BioAssay AID1626 (SRMLSC, 2009)
Out of some 220,000 compounds screened, about 2,000 (0.91%) were called active. About 2% were inconclusive and are not listed. Rule as the data show it: inconclusive = inhibition above about 80% without an active follow-up result; inactive = below that; test concentration not stated here. These entries were drawn from the full list. Results with a measured potency or affinity are listed apart.

Test: M. tuberculosis H37Rv growth inhibitors, H37Rv strain (AID 1626);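 also: bacteria incubated seven days before Alamar blue readout; 0% = bacteria only wells and 100% = bacteria with antibiotic wells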
Conditions: hits give high values, concentration not given here

SMILES | inhibition
O=C(CN1CCC(n2nnc3cc(F)ccc32)CC1)NNC(=O)c1ccccc1 | -6.09% (inactive)
N#Cc1ccc(COC(=O)c2ccccn2)cc1 | 39% (inactive)
COc1cccc(NC(=O)CSc2ncnc3c2cnn3Cc2ccccc2)c1 | -10.6% (inactive)
NC(=S)NNC(=O)c1ccccc1Cl | -8.81% (inactive)
CC(C)(C)C(=O)Nc1nc(NC(=O)C(C)(C)C)nc(-c2ccccc2Cl)n1 | -0.83% (inactive)
COc1ccc(Nc2ccc(N3C(=O)CCCC3=O)cc2[N+](=O)[O-])cc1OC | -5.4% (inactive)
CCN1/C(=C\C(C)=O)Sc2ccc(OC)cc21 | -5.41% (inactive)
CC(=O)NCCNc1ccc([N+](=O)[O-])cn1 | -0.44% (inactive)
CCOC(=O)N/N=C/c1cn(CCCOc2ccccc2)c2ccccc12 | 8.89% (inactive)
C/C(=N/N1CCN(Cc2cccc3ccccc23)CC1)c1ccco1 | -5.28% (inactive)
c1ccc2c(c1)N1CCCN=C1N2CCN1CCCCC1 | 1.49% (inactive)
c1ccc2c(c1)N1CCN=C1N2CCN1CCCCC1 | -2.04% (inactive)
O=C(Nc1ccc2c(c1)OCO2)C1CCN(C(=O)c2cccs2)CC1 | 0.36% (inactive)
O=c1oc(-c2cccc(Cl)c2)nc2c1cnn2-c1ccccc1 | 22.1% (inactive)
O=c1oc(-c2ccccc2)nc2c1cnn2-c1ccccc1 | 19.8% (inactive)
N#C/C(=C\c1ccc(Cl)c([N+](=O)[O-])c1)c1ccccn1 | 6.45% (inactive)
CCOC(=O)c1c(NC(=O)CNCC(O)CO)sc(C)c1C (stereo not given) | 4.88% (inactive)
O=C(Cn1cnc([N+](=O)[O-])n1)NC1CC1 | -0.97% (inactive)
Nc1nc(Cl)cc(Sc2ccc3ccccc3c2)n1 | 8.65% (inactive)
Nc1nc(Cl)cc(Sc2ccc(F)cc2)n1 | 4.27% (inactive)
Cc1cc(NC(=O)CSc2nc(N)c(NC(=O)c3ccccc3)c(=O)[nH]2)no1 | -1.25% (inactive)
CCOC(=O)N1CCN(S(=O)(=O)/C=C/c2ccccc2)CC1 | -17.8% (inactive)
CCOC(=O)N1CCN(C/C(C)=C/c2ccccc2)CC1 | -4.4% (inactive)
CC(C)(C)NS(=O)(=O)c1ccc(CCC(=O)Nc2ccc3c(c2)OCCO3)cc1 | -4.02% (inactive)

SMILES | inhibition
COc1ccccc1S(=O)Cc1ccc(C(=O)O)o1 (stereo not given) | -6.58% (inactive)
C[C@H]1c2cccc(O)c2C(O)=C2C(=O)[C@]3(O)C(O)=C(C(N)=O)C(=O)[C@@H](N(C)C)[C@@H]3[C@@H](O)[C@@H]21 | 63.7% (inactive)
C=C1c2cccc(O)c2C(O)=C2C(=O)[C@]3(O)C(O)=C(C(N)=O)C(=O)[C@@H](N(C)C)[C@@H]3[C@@H](O)[C@H]12 | 1.79% (inactive)
CN(C)[C@@H]1C(=O)C(C(N)=O)=C(O)[C@@]2(O)C(=O)C3=C(O)c4c(O)cccc4[C@@](C)(O)[C@H]3C[C@@H]12 | -3.76% (inactive)
CN(C)[C@@H]1C(=O)C(C(N)=O)=C(O)[C@@]2(O)C(=O)C3=C(O)c4c(O)cccc4[C@@](C)(O)[C@H]3[C@H](O)[C@@H]12 | 11.9% (inactive)
CCN(CC)c1nc2ccccc2[nH]c1=O | -5.3% (inactive)
COc1ccc(C(=O)N/N=C/c2sc(=O)n(Cc3cccc(C(=O)O)c3)c2Cl)cc1 | -6.32% (inactive)
O=C(NCc1cccc(Br)c1)C1CC(c2ccc(C(F)(F)F)cc2)=NO1 (stereo not given) | 18.7% (inactive)
O=C(O)c1cccc(N2C(=O)/C(=C/c3ccc([N+](=O)[O-])cc3)C=C2c2ccccc2)c1 | 1.03% (inactive)
O=C1/C(=C/c2ccc([N+](=O)[O-])cc2)C=C(c2ccccc2)N1c1ccccc1 | -2.05% (inactive)
COCCCNC(=O)c1ccc(CS(=O)(=O)c2ccc(Br)cc2)o1 | -8.42% (inactive)
Cc1nc(CNC(=O)CC2C(=O)NCCN2Cc2cccc(Oc3ccccc3)c2)cs1 (stereo not given) | -3.5% (inactive)
COc1cc2c(cc1OC)C(C)N(C(C)=O)CC2 (stereo not given) | -6.23% (inactive)
COC(=O)c1sccc1NC(=O)c1sccc1C | 0.49% (inactive)
Cc1cc(C)c(NC(=O)c2cn3c4c(c(N5CCN(C)CC5)c(F)cc4c2=O)OCC3C)c(C)c1 (stereo not given) | 9.11% (inactive)
CCCCOc1ccc(C(=O)Nc2ccc(N3CCN(C)CC3)cc2)cc1 | 16.1% (inactive)
COc1ccc(CCC(=O)Nc2cccc(Cl)c2)cc1 | 10.2% (inactive)
Cc1nc2c(C)cccc2cc1C(=O)N/N=C/c1ccc(C(=O)O)cc1 | -1.57% (inactive)
COC(=O)c1cccc(NC(=O)/C=C/c2cccc([N+](=O)[O-])c2)c1 | -2.96% (inactive)
Cc1cc(C)cc(NC(=O)/C=C/c2ccc([N+](=O)[O-])s2)c1 | 15.5% (inactive)
COC(=O)c1cccc(NC(=O)/C=C/c2ccc([N+](=O)[O-])cc2)c1 | 3.4% (inactive)
Cc1ccc(NC(=O)/C=C/c2cccs2)c([N+](=O)[O-])c1 | -6.44% (inactive)
Cc1ccc(NC(C)C(=O)N/N=C/c2ccc([N+](=O)[O-])s2)cc1 (stereo not given) | 75% (inactive)
O=C(/C=C/c1cccs1)Nc1ccc([N+](=O)[O-])cc1 | 4.49% (inactive)

SMILES | inhibition
CCCC(c1nnnn1C(C)(C)C)N1CCN(Cc2ccccc2OC)CC1 (stereo not given) | -3.31% (inactive)
CCOC(=O)c1[nH]c(C)c(C(=O)NCc2cccnc2)c1C | -1.85% (inactive)
O=C(NCc1ccccn1)c1ccc(Cl)c(S(=O)(=O)Nc2ccccc2C(=O)NCc2ccccn2)c1 | -4.28% (inactive)
CCN1CCN(C(=O)c2cn(CCOC)c(=O)c3c2c2ccccc2n3C)CC1 | 2.91% (inactive)
O=C(CCC1CCCN(C(=O)c2ccsc2)C1)N1CCN(c2ccccn2)CC1 (stereo not given) | -1.82% (inactive)
COc1cccc(OC)c1C(=O)NC(=S)Nc1ccc2c(c1)OCCO2 | 7.64% (inactive)
COC(=O)N/N=C/c1ccccc1 | 3.14% (inactive)
CC(C)(C)OC(=O)N1CCN(C(=O)Nc2ccc3c(c2)OCCO3)CC1 | 3.99% (inactive)
CC(=O)NC(CCS(C)(=O)=O)C(=O)Nc1cc(Cl)ccc1Cl (stereo not given) | 4.83% (inactive)
COc1ccccc1NC(=O)CN1C(=O)NC(CC(C)C)C1=O (stereo not given) | -11.7% (inactive)
CCc1nnc(NS(=O)(=O)c2ccc(N=Cc3c(C)[nH]n(-c4ccc(Cl)cc4)c3=O)cc2)s1 | 12.1% (inactive)
Cc1ccc(-n2[nH]c(C)c(C=Nc3ccc(S(=O)(=O)Nc4nccs4)cc3)c2=O)c(C)c1 | 45.6% (inactive)
COc1ccc(NC(=O)CN(Cc2ccccc2)Cc2ccccc2)cc1S(N)(=O)=O | 4.02% (inactive)
CN(Cc1ccccc1)c1nc(-c2ccc([N+](=O)[O-])cc2)nc2ccccc12 | 0.45% (inactive)
O=[N+]([O-])c1ccc(-c2nc(NCc3ccccc3)c3ccccc3n2)cc1 | -2.12% (inactive)
Cc1ccc(Nc2nc(-c3ccncc3)nc3ccccc23)cc1 | -4.95% (inactive)
Cc1ccc(-c2nc(Cl)nc3ccccc23)cc1 | -2.37% (inactive)
CC1(C(=O)N2CCN(c3ccccc3)CC2)CC1(Cl)Cl (stereo not given) | 0.45% (inactive)
COCCCNC(=O)CSc1nc2sc(C(=O)OC)c(C)c2c(=O)n1N | 7.98% (inactive)
CN(C)C(=O)Cn1c(SCC(=O)N2CCCc3ccccc32)nc2ccccc21 | -5.91% (inactive)
Cc1ccc(OCc2nc3c4c(ncn3n2)-c2ccccc2CC42CCCC2)cc1 | -1.61% (inactive)
COc1ccc2c(c1)CCC/C2=N/OC(=O)c1ccccc1OC | 10.5% (inactive)
CCCSc1nc2c(=O)[nH][nH]c(=O)c2n1Cc1ccccc1 | -2.99% (inactive)
COC(=O)CSc1nnc(-c2ccccc2OC)o1 | 1.84% (inactive)

SMILES | inhibition
CCOC(=O)CSc1nnc(-c2ccccc2OC)o1 | 10.6% (inactive)
O=C(CSc1nnc(-c2ccccc2NC(=O)c2ccccc2)o1)OC1CCCCC1 | 61.5% (inactive)
CCOC(=O)N1CCN(C(=O)CSc2nnc(-c3cc(OC)ccc3OC)o2)CC1 | 17.1% (inactive)
COc1ccc(-c2nnc(SCC(=O)N3CCCCC3)o2)c(OC)c1 | 3.89% (inactive)
O=C(Nc1ccccc1-c1nnc(SCc2ccccc2)o1)c1ccccc1 | 8.97% (inactive)
C#CCNC(=O)C1=C[C@@H](C)[C@H](CCCO)[C@@H](OCC)O1 | -2.73% (inactive)
O=C(CCn1[nH]c(=O)c2ccccc2c1=O)NCCO | -2.07% (inactive)
COc1cccc(-c2nc(-c3ccc(NC(=O)c4ccncc4)cc3)no2)c1 | 7.98% (inactive)
CC1(C)OC(=O)C(=NNc2ccc(Br)cc2)C(=O)O1 | 76.6% (inactive)
O=C1c2ccccc2C(=O)N1CCCCN(C(=O)c1ccc([N+](=O)[O-])cc1)c1ccc(Cl)cc1 | -7.62% (inactive)
O=C1c2ccccc2C(=O)N1CCCCN(C(=O)c1cccc([N+](=O)[O-])c1)c1ccc(Cl)cc1 | -4.65% (inactive)
CCOC(=O)C1(CCOc2ccccc2)CCN(Cc2ccc3c(c2)OCCO3)CC1 | -3.31% (inactive)
O=c1[nH]c(=O)n(CCOc2ccc(Cl)cc2)cc1Br | -3.97% (inactive)
COCCNC(=S)N1CCC(c2nc(-c3ccc(F)cc3)no2)CC1 | -1.41% (inactive)
CC1=Nc2ccccc2/C1=C/c1sc(=O)n(CC(=O)N2CCCC2)c1O | -8.48% (inactive)
CC1=Nc2ccccc2/C1=C/c1sc(=S)n(-c2cccc(C(=O)O)c2)c1O | 4.52% (inactive)
CC(C)CN(CCC(=O)O)CC(C)C | -0.69% (inactive)
CCOC(=O)c1cnc(-n2nc(C)cc2C)nc1Nc1ccccc1OC | 25.4% (inactive)
CCOC(=O)c1cnc(-n2nc(C)cc2C)nc1NCCO | 4.03% (inactive)
CCOC(=O)c1cnc(-n2cc(C)cn2)nc1NCc1ccc2c(c1)OCO2 | 59.5% (inactive)
CCOC(=O)c1cnc(-n2nc(C)cc2C)nc1N1CC(C)OC(C)C1 (stereo not given) | -1.14% (inactive)
CCOC(=O)c1ccc(NCc2ccc3c(c2)OCO3)cc1 | 7.94% (inactive)
CCOC(=O)c1cnc(-n2nc(C)cc2C)nc1Oc1ccccc1F | -2.19% (inactive)
